This passage reports Potency results from PubChem BioAssay (NCATS).

The structures appear in SMILES notation. Results filed as inconclusive are left out. Calls of active or inactive are those of the source. Unless noted, calls come from the whole dose curve; as a rule, active = well fitted curve in the direction sought with a large enough effect; inconclusive = small, poorly fitted or top-dose-only effect, or another doubt; inactive = no such curve, though single readings can be large; an effect the other way counts as inactive or inconclusive. Some results are limits rather than exact numbers.

A short description of test [1]: S16 Schwann cell PMP22 intronic element beta-lactamase assay (AID 624044; calls by dose curve; note: nearly all actives have a fitted effect of over 15% in size). In short, it runs like this:
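Beta-lactamase reporter under a PMP22 intronic regulatory element in stable S16 rat Schwann cells; 24 h compound exposure. 460 nm blue signal normalized between DMSO (0%) and potassium clavulanate, with 535 nm FRET tracking viability; curves classed by r2 and response.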

The test system of test [2] is CP260. The test can be described thus: qHTS profiling for inhibitors of Plasmodium falciparum proliferation (AID 504749). Note: potency is the fitted concentration of half-maximal effect; nearly all actives have a fitted effect of over 60% in size. Conditions: P. falciparum in erythrocytes, SYBR Green DNA, 72 h; series mostly up to 28.7 µM. In short, it runs like this:
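SYBR Green fluorescence (ex 485 nm, em 535 nm) reports parasite DNA after 72 h compound exposure of infected red cells at 0.3% parasitemia, 2.5% hematocrit; signal normalized to 0.29 uM artemisinin and vehicle wells.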
For orientation: qHTS replaces the single test concentration by a dilution series.

Test [3] concerns the target Glucocorticoid receptor (Homo sapiens) (UniProt P04150). The experiment in a line: GR-GFP Redistribution (AID 450;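 active = compounds whose dose series gives a full or clear partial fitted curve of increased nuclear translocation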; note: potency is the fitted concentration of half-maximal effect). The note with it: U2OS GR-GFP nuclear translocation, laser cytometry, 2 h.
Test [4] shares this target. The experiment in a line: GR-EFC Redistribution (AID 451; calls by dose curve; note: potency is the fitted concentration of half-maximal effect). The note with it: CHO-K1 GR-EFC translocation, beta-gal luminescence, 2 h. A digest of the protocol:
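CHO-K1 cells expressing nuclear EA and GR-ED fragments of b-gal; compounds titrated up to 46 uM final, 2 h at 37 C. GR nuclear translocation read as complemented b-gal luminescence after 1 h RT detection.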

For test [5], the target named is Mitogen-activated protein kinase 10 (Mus musculus) (UniProt Q61831). The experiment in a line: JNK3 AlphaScreen Assay (AID 530; active = well fitted curve in either direction with a large enough effect, not every such curve was filed as active;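 note: kinase came from lysate of stimulated human HepG2 cells; signal reports phosphorylation of biotinylated GST-cJun 1-79 at Ser73 with 10 µM ATP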). A digest of the protocol:
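HepG2 lysate (IL-1b/TNFa pre-activated) + biotin-GST-cJun 1-79 + anti-pSer73 cJun; cpd titration, 15 min RT; ATP 10 uM start; Tris pH 7.6, MgCl2, DTT, vanadate; beads in EDTA buffer; AlphaScreen.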
On the technique in general: In Alpha technology, singlet oxygen from a donor bead excites a nearby acceptor bead.

Test [6] addresses Cytochrome P450 2C19 (Homo sapiens) (UniProt P33261). The experiment in a line: qHTS Assay for Inhibitors and Substrates of Cytochrome P450 2C19 (AID 899). Note: potency is the fitted concentration of half-maximal effect; nearly all actives have a fitted effect of over 60% in size. In short, it runs like this: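 5 nM human CYP2C19 with 10uM Luciferin-H EGE (at KM) in 50mM KPO4, compound preincubated 10 min at 37C, then NADPH regeneration for 60 min at 37C. Luciferin read by luminescence after detection reagent; normalized to 57uM ketoconazole as full inhibition.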

Test [7] addresses DNA dC->dU-editing enzyme APOBEC-3G (Homo sapiens) (UniProt Q9HC16). The experiment in a line: qHTS for inhibitors of Vif-A3G interactions: Validation (AID 588379). A digest of the protocol:
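Yellow fluorescence (Ex 488, Em 500-530) of Vif-coexpressing HeLa A3G-eYFP cells, scanned by Acumen cytometer, reports blocked A3G degradation. Cells plated at 700/well overnight at 37 deg C before compound addition, then a further overnight compound incubation at 37 deg C.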

Sequence of Glucocorticoid receptor (Homo sapiens) (P04150 whole entry, looked up): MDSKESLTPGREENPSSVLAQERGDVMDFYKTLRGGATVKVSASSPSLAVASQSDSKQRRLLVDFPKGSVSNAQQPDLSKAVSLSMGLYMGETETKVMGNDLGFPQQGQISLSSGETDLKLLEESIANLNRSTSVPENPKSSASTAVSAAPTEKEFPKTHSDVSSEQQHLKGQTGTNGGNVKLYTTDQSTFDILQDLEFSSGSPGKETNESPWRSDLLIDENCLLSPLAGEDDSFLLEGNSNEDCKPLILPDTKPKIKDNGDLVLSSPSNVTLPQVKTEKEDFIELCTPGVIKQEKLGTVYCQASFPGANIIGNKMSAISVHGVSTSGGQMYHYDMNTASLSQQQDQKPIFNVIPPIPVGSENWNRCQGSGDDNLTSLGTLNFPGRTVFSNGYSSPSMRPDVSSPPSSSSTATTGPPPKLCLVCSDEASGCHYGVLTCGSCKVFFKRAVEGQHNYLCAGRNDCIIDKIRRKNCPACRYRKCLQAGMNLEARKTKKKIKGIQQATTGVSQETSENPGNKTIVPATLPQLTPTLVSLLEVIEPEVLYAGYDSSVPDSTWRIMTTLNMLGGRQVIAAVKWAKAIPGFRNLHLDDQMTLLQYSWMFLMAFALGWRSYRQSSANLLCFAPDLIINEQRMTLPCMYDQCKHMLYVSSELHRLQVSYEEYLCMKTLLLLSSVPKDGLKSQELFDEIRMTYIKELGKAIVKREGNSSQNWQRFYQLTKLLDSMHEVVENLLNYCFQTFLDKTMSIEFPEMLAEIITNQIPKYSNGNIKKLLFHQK
Sequence of DNA dC->dU-editing enzyme APOBEC-3G (Homo sapiens) (Q9HC16 whole entry, looked up): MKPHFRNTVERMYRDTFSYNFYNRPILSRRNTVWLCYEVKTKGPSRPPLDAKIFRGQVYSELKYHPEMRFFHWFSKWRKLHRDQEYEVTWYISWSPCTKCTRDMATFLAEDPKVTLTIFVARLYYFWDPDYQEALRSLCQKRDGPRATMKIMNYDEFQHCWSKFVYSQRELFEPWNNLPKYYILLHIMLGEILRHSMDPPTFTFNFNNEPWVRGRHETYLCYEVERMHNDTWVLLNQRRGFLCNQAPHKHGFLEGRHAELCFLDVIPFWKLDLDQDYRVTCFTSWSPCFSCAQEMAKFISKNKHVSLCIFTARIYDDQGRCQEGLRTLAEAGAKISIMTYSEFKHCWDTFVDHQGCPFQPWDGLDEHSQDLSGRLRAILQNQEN
Sequence of Cytochrome P450 2C19 (Homo sapiens) (P33261 whole entry, looked up): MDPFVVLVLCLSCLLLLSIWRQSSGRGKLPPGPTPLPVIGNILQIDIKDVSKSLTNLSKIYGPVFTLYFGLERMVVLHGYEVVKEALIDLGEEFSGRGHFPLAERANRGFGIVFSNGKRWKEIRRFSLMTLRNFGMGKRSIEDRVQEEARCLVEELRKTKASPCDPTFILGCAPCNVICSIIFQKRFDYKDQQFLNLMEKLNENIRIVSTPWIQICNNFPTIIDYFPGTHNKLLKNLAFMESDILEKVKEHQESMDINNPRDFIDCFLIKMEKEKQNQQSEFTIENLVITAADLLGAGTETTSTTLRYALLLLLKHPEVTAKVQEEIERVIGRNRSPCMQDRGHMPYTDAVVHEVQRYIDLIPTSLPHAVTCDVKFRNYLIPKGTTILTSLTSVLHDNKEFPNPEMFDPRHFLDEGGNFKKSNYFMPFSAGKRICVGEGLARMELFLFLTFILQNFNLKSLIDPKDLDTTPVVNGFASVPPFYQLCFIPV

With `O=C(CC1NCCC[C@H]1O)Cn1cnc2cc(Br)c(Cl)cc2c1=O` (some centres not stated), the Potency entry in test [1] was “inactive”. The Potency in test [2] is 2.51 µM (active).
In the case of `Clc1ccccc1CNCC1CCC(CNCc2ccccc2Cl)CC1` (configuration not stated), the values for the Potency in test [3], in test [4] and in test [6] were > 46 µM (inactive), > 46 µM (inactive) and 0.794 µM (active), respectively. The Potency entry in test [5] and in test [7] was “inactive” in each case.
